Assay results taken from PubChem BioAssay (NCI).
Where “and” joins values, the source holds several entries; their conditions need not be identical. Equal values may be shown once. Compounds without any hit were thinned out: in the full panel of roughly 83,000, 20% have a hit.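 Values shown are percent growth following 48 h exposure of cells in 96-well plates to a single concentration of compound; below 10 was considered active.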 Calls of active or inactive are those of the source.

Columns and labels:
Assay in all cases: NCI-60 one-dose screen, 48 h (100 = growth as untreated, 0 = no growth, -100 = all killed)
HCT-15 colon = system: HCT-15 colon
HT29 colon = system: HT29 colon
SNB-75 CNS = system: SNB-75 CNS
SNB-19 CNS = system: SNB-19 CNS
U251 CNS = system: U251 CNS
PC-3 prostate = system: PC-3 prostate
SK-MEL-5 melanoma = system: SK-MEL-5 melanoma
UACC-62 melanoma = system: UACC-62 melanoma
LOX IMVI melanoma = system: LOX IMVI melanoma
SK-MEL-28 melanoma = system: SK-MEL-28 melanoma

## N=C(N)c1ccc(-c2ccc(-c3ccc(Cl)c(Cl)c3)s2)cc1
HCT-15 colon; 10 µM unless noted
  growth: -62.5% (active)
HT29 colon; 10 µM unless noted
  growth: 6.02% (active)
SNB-75 CNS; 10 µM unless noted
  growth: 103% (inactive)
SNB-19 CNS; 10 µM unless noted
  growth: -23.8% (active)
U251 CNS; 10 µM unless noted
  growth: -65.9% (active)
PC-3 prostate; 10 µM unless noted
  growth: -24.1% (active)
SK-MEL-5 melanoma; 10 µM unless noted
  growth: 94.8% (inactive)
UACC-62 melanoma; 10 µM unless noted
  growth: 88.6% (inactive)
LOX IMVI melanoma; 10 µM unless noted
  growth: -71.3% (active)
SK-MEL-28 melanoma; 10 µM unless noted
  growth: 107% (inactive)

## O=C(NNc1ccccc1)c1ncc[nH]1
HCT-15 colon; 10 µM unless noted
  growth: 34.8% (inactive)
HT29 colon; 10 µM unless noted
  growth: 54.9% (inactive)
SNB-75 CNS; 10 µM unless noted
  growth: 85.2% (inactive)
SNB-19 CNS; 10 µM unless noted
  growth: 96.5% (inactive)
U251 CNS; 10 µM unless noted
  growth: 78.6% (inactive)
PC-3 prostate; 10 µM unless noted
  growth: 71.9% (inactive)
SK-MEL-5 melanoma; 10 µM unless noted
  growth: 85% (inactive)
UACC-62 melanoma; 10 µM unless noted
  growth: 10.9% (inactive)
LOX IMVI melanoma; 10 µM unless noted
  growth: 1.27% (active)
SK-MEL-28 melanoma; 10 µM unless noted
  growth: 40.7% (inactive)

## CCCCCC#CC1OC23CCCCC2C(C#N)(C(=N)O3)C1(C#N)C#N (stereo not given)
HCT-15 colon; 10 µM unless noted
  growth: 102% (inactive)
HT29 colon; 10 µM unless noted
  growth: 88% (inactive)
SNB-75 CNS; 10 µM unless noted
  growth: 88.5% (inactive)
SNB-19 CNS; 10 µM unless noted
  growth: 95% (inactive)
U251 CNS; 10 µM unless noted
  growth: 96.4% (inactive)
PC-3 prostate; 10 µM unless noted
  growth: 81% (inactive)
SK-MEL-5 melanoma; 10 µM unless noted
  growth: 96.7% (inactive)
UACC-62 melanoma; 10 µM unless noted
  growth: 83.1% (inactive)
LOX IMVI melanoma; 10 µM unless noted
  growth: 89.7% (inactive)
SK-MEL-28 melanoma; 10 µM unless noted
  growth: 109% (inactive)

## O=C(/C=C/c1cccc(Oc2ccc(Cl)cc2)c1)c1ccccc1
HCT-15 colon; 10 µM
  growth: 80.8% (inactive)
HCT-15 colon; 100 µM
  growth: -72.6% (active)
HT29 colon; 10 µM
  growth: 84.2% (inactive)
HT29 colon; 100 µM
  growth: -67% (active)
SNB-75 CNS; 10 µM
  growth: 82.8% (inactive)
SNB-75 CNS; 100 µM
  growth: -94.8% (active)
SNB-19 CNS; 10 µM
  growth: 90.5% (inactive)
SNB-19 CNS; 100 µM
  growth: -77.3% (active)
U251 CNS; 10 µM
  growth: 76% (inactive)
U251 CNS; 100 µM
  growth: -100% (active)
PC-3 prostate; 10 µM
  growth: 84.5% (inactive)
PC-3 prostate; 100 µM
  growth: -72.3% (active)
SK-MEL-5 melanoma; 10 µM
  growth: 105% (inactive)
SK-MEL-5 melanoma; 100 µM
  growth: -97.3% (active)
UACC-62 melanoma; 10 µM
  growth: 100% (inactive)
UACC-62 melanoma; 100 µM
  growth: -71.9% (active)
LOX IMVI melanoma; 10 µM
  growth: 38.2% (inactive)
LOX IMVI melanoma; 100 µM
  growth: -99.3% (active)
SK-MEL-28 melanoma; 10 µM
  growth: 101% (inactive)
SK-MEL-28 melanoma; 100 µM
  growth: -82.2% (active)

## COc1ccc(C(=O)c2ccc(OC)c(OC)c2OC)cc1
HCT-15 colon; 10 µM unless noted
  growth: 26.6% (inactive) and 27.2% (inactive)
HT29 colon; 10 µM unless noted
  growth: 4.69% (active) and 12.7% (inactive)
SNB-75 CNS; 10 µM unless noted
  growth: -3.95% (active)
SNB-19 CNS; 10 µM unless noted
  growth: 43.6% (inactive) and 41.7% (inactive)
U251 CNS; 10 µM unless noted
  growth: 31.3% (inactive) and 26.2% (inactive)
PC-3 prostate; 10 µM unless noted
  growth: 35.5% (inactive) and 32.9% (inactive)
SK-MEL-5 melanoma; 10 µM unless noted
  growth: 18.8% (inactive)
UACC-62 melanoma; 10 µM unless noted
  growth: 40.8% (inactive) and 50.7% (inactive)
LOX IMVI melanoma; 10 µM unless noted
  growth: 34.3% (inactive) and 39.8% (inactive)
SK-MEL-28 melanoma; 10 µM unless noted
  growth: 45.3% (inactive) and 50.3% (inactive)

## COc1ccc(C(=O)/C=C/c2ccc(OCc3cccc(C(F)(F)F)c3)c(OC)c2)cc1OC
HCT-15 colon; 10 µM
  growth: 73% (inactive)
HCT-15 colon; 100 µM
  growth: 14.4% (inactive)
HT29 colon; 10 µM
  growth: 54.3% (inactive)
HT29 colon; 100 µM
  growth: 19.6% (inactive)
SNB-75 CNS; 10 µM
  growth: 93.6% (inactive)
SNB-75 CNS; 100 µM
  growth: -27.5% (active)
SNB-19 CNS; 10 µM
  growth: 93.9% (inactive)
SNB-19 CNS; 100 µM
  growth: -21.9% (active)
U251 CNS; 10 µM
  growth: 75% (inactive)
U251 CNS; 100 µM
  growth: -51.7% (active)
PC-3 prostate; 10 µM
  growth: 69.1% (inactive)
PC-3 prostate; 100 µM
  growth: -7.78% (active)
SK-MEL-5 melanoma; 10 µM
  growth: 76.5% (inactive)
SK-MEL-5 melanoma; 100 µM
  growth: -34.4% (active)
UACC-62 melanoma; 10 µM
  growth: 78.4% (inactive)
UACC-62 melanoma; 100 µM
  growth: 20.7% (inactive)
LOX IMVI melanoma; 10 µM
  growth: 51% (inactive)
LOX IMVI melanoma; 100 µM
  growth: 10% (inactive)
SK-MEL-28 melanoma; 10 µM
  growth: 101% (inactive)
SK-MEL-28 melanoma; 100 µM
  growth: 46.3% (inactive)

## COc1ccc(C(=O)N/N=C/c2ccc(O)cc2O)cc1Nc1ccnc(C(F)(F)F)c1
HCT-15 colon; 10 µM unless noted
  growth: 40.1% (inactive)
HT29 colon; 10 µM unless noted
  growth: 37.4% (inactive)
SNB-75 CNS; 10 µM unless noted
  growth: 26.4% (inactive)
SNB-19 CNS; 10 µM unless noted
  growth: 34.2% (inactive)
U251 CNS; 10 µM unless noted
  growth: 28.3% (inactive)
PC-3 prostate; 10 µM unless noted
  growth: 64.5% (inactive)
SK-MEL-5 melanoma; 10 µM unless noted
  growth: 24.2% (inactive)
UACC-62 melanoma; 10 µM unless noted
  growth: 1.67% (active)
LOX IMVI melanoma; 10 µM unless noted
  growth: 8.4% (active)
SK-MEL-28 melanoma; 10 µM unless noted
  growth: 42.9% (inactive)

## COc1ccc(N2CCN(S(=O)(=O)c3oc(-c4ccccc4)nc3C#N)CC2)cc1
HCT-15 colon; 10 µM unless noted
  growth: 9.51% (active)
HT29 colon; 10 µM unless noted
  growth: 50.6% (inactive)
SNB-75 CNS; 10 µM unless noted
  growth: 93.4% (inactive)
SNB-19 CNS; 10 µM unless noted
  growth: 92.2% (inactive)
U251 CNS; 10 µM unless noted
  growth: 88.2% (inactive)
PC-3 prostate; 10 µM unless noted
  growth: 92% (inactive)
SK-MEL-5 melanoma; 10 µM unless noted
  growth: 81.2% (inactive)
UACC-62 melanoma; 10 µM unless noted
  growth: 85.5% (inactive)
LOX IMVI melanoma; 10 µM unless noted
  growth: 4.64% (active)
SK-MEL-28 melanoma; 10 µM unless noted
  growth: 98.6% (inactive)

## NS(=O)(=O)OCC1OC(n2cnc3cncnc32)C(O)C1O (stereo not given)
HCT-15 colon; 10 µM unless noted
  growth: 22% [0.1 µM] (inactive) and 8.65% [0.1 µM] (active)
HT29 colon; 10 µM unless noted
  growth: 13.7% [0.1 µM] (inactive) and 14.3% [0.1 µM] (inactive)
SNB-75 CNS; 10 µM unless noted
  growth: 32.3% [0.1 µM] (inactive) and 40.4% [0.1 µM] (inactive)
SNB-19 CNS; 10 µM unless noted
  growth: -4.22% [0.1 µM] (active) and 0.183% [0.1 µM] (active)
U251 CNS; 10 µM unless noted
  growth: -11.8% [0.1 µM] (active)
PC-3 prostate; 10 µM unless noted
  growth: 21% [0.1 µM] (inactive) and 17.8% [0.1 µM] (inactive)
SK-MEL-5 melanoma; 10 µM unless noted
  growth: 49.4% [0.1 µM] (inactive)
UACC-62 melanoma; 10 µM unless noted
  growth: 44.2% [0.1 µM] (inactive) and 42.4% [0.1 µM] (inactive)
LOX IMVI melanoma; 10 µM unless noted
  growth: 5.02% [0.1 µM] (active) and 5.99% [0.1 µM] (active)
SK-MEL-28 melanoma; 10 µM unless noted
  growth: 38.5% [0.1 µM] (inactive) and 37.4% [0.1 µM] (inactive)

## CCOC(=O)c1c(-c2ccc(OC)cc2)c(C#N)c2c(C#N)c(N)nn2c1N
HCT-15 colon; 10 µM unless noted
  growth: 22.6% (inactive)
HT29 colon; 10 µM unless noted
  growth: 6.58% (active)
SNB-75 CNS; 10 µM unless noted
  growth: 43.4% (inactive)
SNB-19 CNS; 10 µM unless noted
  growth: 31.2% (inactive)
U251 CNS; 10 µM unless noted
  growth: 15.8% (inactive)
PC-3 prostate; 10 µM unless noted
  growth: 40% (inactive)
SK-MEL-5 melanoma; 10 µM unless noted
  growth: 19.3% (inactive)
UACC-62 melanoma; 10 µM unless noted
  growth: 13.1% (inactive)
LOX IMVI melanoma; 10 µM unless noted
  growth: 28.3% (inactive)
SK-MEL-28 melanoma; 10 µM unless noted
  growth: 44.8% (inactive)
